Here are results for 14 molecules from PubChem BioAssay (Tox21).

Results filed as inconclusive are left out. The source made the active and inactive calls. The call rests on the fitted dose curve; in most records, active means well fitted curve in the direction sought with a large enough effect in the repeat runs; inconclusive means weak or mixed curves; inactive means no such curve, though single readings can be large; an effect the other way counts as inactive or inconclusive.

A short description of test [1]: qHTS RealTime-Glo MT Cell Viability Assay in HEK293 cells - 40 hour (AID 1224874). Further: nearly all actives have a fitted effect of over 50% in size. Further: potency means the concentration at half of the fitted maximal effect. The following applies: RealTime-Glo luminescence; max response: active compounds read low. Put shortly:
(§1)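 Nonlytic bioluminescent viability monitoring. HEK293 at 600 cells/well with reagent; 5 h settle; compound transfer by pintool; plates held at 37 C and read at set time points.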
(In qHTS, concentration-response curves come from the screen itself.)

Test [2] in a line: A CellTox Green Cytotoxicity Assay to monitor cytotoxicity in HEK293 cells - 24 hour (AID 1224875). Further: nearly all actives have a fitted effect of over 45% in size. Further: potency means the concentration at half of the fitted maximal effect. Summed up: (§2)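 Cytotoxicity was tracked continuously in HEK293 cells by a DNA-binding dye excluded from viable cells. Compounds were transferred in DMSO 5 h after seeding; fluorescence was recorded at intervals up to 40 h.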
A short description of test [3]: A CellTox Green Cytotoxicity Assay to monitor cytotoxicity in HepG2 cells - 16 hour (AID 1224876). Further: nearly all actives have a fitted effect of over 45% in size. Further: potency means the concentration at half of the fitted maximal effect. Summed up: (§3)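 Real-time, homogeneous cytotoxicity readout: dead-cell DNA staining by CellTox Green in HepG2 monolayers, fluorescence measured at timed intervals up to 40 h of continuous compound exposure.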
Test [4] in a line: qHTS RealTime-Glo MT Cell Viability Assay in HepG2 cells - 32 hour (AID 1224877). Further: nearly all actives have a fitted effect of over 55% in size. Further: potency means the concentration at half of the fitted maximal effect. Put shortly: (§4)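 Cells + NanoLuc/prosubstrate dispensed (600 cells/well) → 5 h at 37 C/5% CO2 → compounds in DMSO transferred → 40 h incubation at 37 C, luminescence read at 0, 8, 16, 24, 32, 40 h.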
The nature of test [5]: A CellTox Green Cytotoxicity Assay to monitor cytotoxicity in HepG2 cells - 24 hour (AID 1224878). Further: nearly all actives have a fitted effect of over 45% in size. Further: potency means the concentration at half of the fitted maximal effect. Summed up:
as §3

The nature of test [6]: A CellTox Green Cytotoxicity Assay to monitor cytotoxicity in HepG2 cells - 40 hour (AID 1224879). Further: nearly all actives have a fitted effect of over 40% in size. Further: potency means the concentration at half of the fitted maximal effect. Summed up:
as §3

Test [7] in a line: qHTS RealTime-Glo MT Cell Viability Assay in HEK293 cells - 0 hour (AID 1224880). Further: top concentration of the series differs between compounds; nearly all actives have a fitted effect of over 45% in size. Summed up:
as §1

Test [8] is described as follows: A CellTox Green Cytotoxicity Assay to monitor cytotoxicity in HEK293 cells - 32 hour (AID 1224881). Further: nearly all actives have a fitted effect of over 40% in size. Further: potency means the concentration at half of the fitted maximal effect. Summed up:
as §2

Test [9] in a line: A CellTox Green Cytotoxicity Assay to monitor cytotoxicity in HepG2 cells - 0 hour (AID 1224882). Further: nearly all actives have a fitted effect of over 35% in size. Summed up:
as §3

A short description of test [10]: A CellTox Green Cytotoxicity Assay to monitor cytotoxicity in HepG2 cells - 32 hour (AID 1224883). Further: nearly all actives have a fitted effect of over 50% in size. Further: potency means the concentration at half of the fitted maximal effect. Put shortly:
as §3

A short description of test [11]: qHTS RealTime-Glo MT Cell Viability Assay in HepG2 cells - 16 hour (AID 1224885). Further: nearly all actives have a fitted effect of over 50% in size. Further: potency means the concentration at half of the fitted maximal effect. Summed up: as §4
A short description of test [12]: qHTS RealTime-Glo MT Cell Viability Assay in HEK293 cells - 24 hour (AID 1224886). Further: nearly all actives have a fitted effect of over 50% in size. Further: potency means the concentration at half of the fitted maximal effect. Summed up:
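Tox21 10K qHTS, HEK293, 600 cells/well, RealTime-Glo reagent co-dispensed with cells; 5 h preincubation, compound by pintool, 37 C, luminescence at 0–40 h.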

A short description of test [13]: A CellTox Green Cytotoxicity Assay to monitor cytotoxicity in HEK293 cells - 16 hour (AID 1224888). Further: nearly all actives have a fitted effect of over 35% in size. Further: potency means the concentration at half of the fitted maximal effect. Put shortly:
as §2

The nature of test [14]: A CellTox Green Cytotoxicity Assay to monitor cytotoxicity in HepG2 cells - 8 hour (AID 1224890). Further: nearly all actives have a fitted effect of over 45% in size. Further: potency means the concentration at half of the fitted maximal effect. Summed up:
as §3

Test [15] can be described thus: A CellTox Green Cytotoxicity Assay to monitor cytotoxicity in HEK293 cells - 8 hour (AID 1224884). Further: nearly all actives have a fitted effect of over 35% in size. Further: potency means the concentration at half of the fitted maximal effect. Summed up:
as §2

Test [16] is described as follows: qHTS RealTime-Glo MT Cell Viability Assay in HEK293 cells - 8 hour (AID 1224887). Further: nearly all actives have a fitted effect of over 50% in size. Further: potency means the concentration at half of the fitted maximal effect. Summed up: as §1
The nature of test [17]: qHTS RealTime-Glo MT Cell Viability Assay in HepG2 cells - 0 hour (AID 1224889). Further: nearly all actives have a fitted effect of over 50% in size. Summed up:
as §4

Test [18] is described as follows: qHTS assay to identify small molecule antagonists of the estrogen receptor alpha (ER-alpha) signaling pathway using the BG1 cell line in the presence of 0.1 nM 17-beta-estradiol - cell viability counter screen (AID 1259241). Further: nearly all actives have a fitted effect of over 40% in size. Further: potency means the concentration at half of the fitted maximal effect. Summed up: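 Measures cytotoxicity alongside the ER-alpha antagonist readout: VM7Luc4E2 cells, charcoal-stripped serum, 0.1 nM 17beta-estradiol final, 22 hr compound incubation at 37C, CellTiter-Fluor fluorescence.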

Test [19] can be described thus: qHTS RealTime-Glo MT Cell Viability Assay in HepG2 cells - 8 hour (AID 1224873). Further: nearly all actives have a fitted effect of over 55% in size. Further: potency means the concentration at half of the fitted maximal effect. Summed up:
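Real-time viability: cells seeded at 600 per well together with NanoLuc and cell-permeant prosubstrate, compounds added after 5 h incubation. Luminescence tracked at 0, 8, 16, 24, 32 and 40 h of exposure.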
On the % scale 0 is the no-effect control and ±100 the full control effect.

For `CCCCCCCCCCCCc1ccc(O)cc1`, the Potency in [1] was 38.9 µM (active); in [2], 49 µM (active); in [3], 15.5 µM (active); in [4] it was 49 µM (active); in test [5], 13.8 µM (active); in test [6] it was 19.5 µM (active). Besides, the Potency is 49 µM (active) in test [8]; 15.5 µM (active) in test [10]; 43.6 µM (active) in test [11]; 43.6 µM (active) in [12]; 49 µM (active) in test [13]; 17.4 µM (active) in test [14]. Besides, the Potency entry in [7] and in [9] was “inactive” each time.

Turning to `NNc1nc(-c2ccc([N+](=O)[O-])cc2)cs1`, the Potency result in [2], in test [3], in test [5], in [6], in test [7] and in [8] was “inactive” in each case. The Potency entry in test [9], in [10], in test [15], in test [16], in test [13] and in test [17] was “inactive” throughout. Moreover, the Potency entry in test [14] was “inactive”. For the same molecule, the results for the Potency in [12] and in test [18] were 24.5 µM (active) and 27.3 µM (active), respectively.

As for `OCc1c[nH]c2ccccc12`, the Potency result in test [3], in test [4], in [5], in test [7], in [9] and in [11] was “inactive” throughout. In addition, the Potency entry in test [17], in test [14] and in test [18] was “inactive” in each case.

For the molecule `O=CC=C(c1ccccc1)c1ccccc1`, the Potency result in test [19], in test [3], in [4], in [5], in [6] and in [7] was “inactive” in each case. The Potency result in test [9], in test [10], in test [11], in [13], in test [17] and in test [14] was “inactive” in each case. Further, the Potency in test [12] was 17.5 µM (active).

In the case of `COc1cccc2c1C(=O)c1c(O)c3c(c(O)c1C2=O)C[C@@](O)(C(=O)CO)C[C@@H]3O[C@H]1C[C@H](N)[C@H](O[C@@H]2CCCCO2)[C@H](C)O1`, the Potency in [1] was 0.19 µM (active); in test [3], 23.9 µM (active); in test [4], 1.9 µM (active); in test [5], 9.52 µM (active); in test [6], 1.51 µM (active); in test [10], 1.69 µM (active). Further, the Potency in test [12] was 0.338 µM (active); in [14], 23.9 µM (active). Moreover, the Potency result in test [2], in test [7], in [8], in test [15], in test [16] and in [13] was “inactive” each time. Also, in [17], the Potency result is “inactive”.

Consider `CC1=C(C(=O)OC(C)C)C(c2cccc([N+](=O)[O-])c2)C(C(=O)OC2CN(C(c3ccccc3)c3ccccc3)C2)=C(N)N1` (stereo not drawn), for which the Potency entry in test [2], in [7], in test [9], in [15], in [13] and in test [17] was “inactive” in each case. Besides, the Potency entry in test [18] is “inactive”. For the same molecule, the Potency in [4] is 21.3 µM (active); in test [5], 23.9 µM (active); in test [6] it was 23.9 µM (active); in test [11], 21.3 µM (active).

In the case of `O=Cc1cc(O)ccc1Br`, the Potency result in test [19], in [3], in test [4], in test [7], in test [9] and in test [11] was “inactive” in each case. Besides, the Potency entry in test [16], in [13], in [17], in [14] and in test [18] was “inactive” throughout.

For the molecule `O=C1c2c(O)ccc(Nc3ccc(CCO)cc3)c2C(=O)c2c([N+](=O)[O-])ccc(O)c21`, the max response in test [1] was -18.6% (inactive). The Potency result in test [2], in test [3], in test [4], in test [5], in test [6] and in test [7] was “inactive” throughout. For the same molecule, the Potency entry in test [8], in test [9], in test [10], in test [15], in [13] and in test [14] was “inactive” each time. Besides, the Potency in test [16] was 43.6 µM (active).

Consider `O=C1CCCc2c1cc1ccc3cccc4ccc2c1c34`, for which the Potency result in [2], in test [3], in test [4], in test [5], in [6] and in test [7] was “inactive” in each case. Besides, the Potency entry in test [9], in test [10], in test [11], in test [13], in [17] and in test [14] was “inactive” in each case. For the same molecule, the Potency entry in test [18] is “inactive”. Also, the Potency in [12] was 8.82 µM (active).

For the molecule `O=S1(=O)CC(Cl)(Cl)C(Cl)(Cl)C1`, the Potency in [19] is 8.71 µM (active); in test [3], 11 µM (active); in [4], 6.16 µM (active); in test [5] it was 9.77 µM (active); in test [6], 6.92 µM (active); in test [11] it was 6.92 µM (active). Also, the Potency is 13.8 µM (active) in test [14] and 21.7 µM (active) in test [18]. For the same molecule, the Potency result in [7], in test [9] and in [17] was “inactive” in each case.

`CCCCCCCCCCCCCCCCCC[N+](C)(C)C`: the Potency in test [1] was 7.79 µM (active); in [2], 39 µM (active); in test [6] it was 49.1 µM (active); in test [8], 21.9 µM (active); in [10], 49.1 µM (active); in test [15], 39 µM (active). For the same molecule, the values for the Potency in [12], in test [16] and in [13] were 19.6 µM (active), 49.1 µM (active) and 49.1 µM (active), respectively. Moreover, the Potency entry in test [7], in [9], in test [17] and in test [18] was “inactive” in each case.

As to `COc1ccc(CN2CCN(C(c3ccc(F)cc3)c3ccc(F)cc3)CC2)c(OC)c1OC`, the Potency in [1] was 16.9 µM (active); in test [6], 10.7 µM (active); in test [10], 10.7 µM (active); in test [12] it was 9.52 µM (active). Besides, the Potency result in test [2], in [3], in test [5], in test [7], in [8] and in [9] was “inactive” each time. For the same molecule, the Potency result in test [15], in test [13], in test [17], in [14] and in [18] was “inactive” in each case.

Regarding `CN(C)c1ccc(C2(c3ccc(N(C)C)cc3)OC(=O)c3cc(N(C)C)ccc32)cc1`, the max response in [1] was -1.22% (inactive). Moreover, the Potency entry in test [2], in test [3], in [5], in test [6], in test [7] and in test [8] was “inactive” throughout. Moreover, the Potency result in test [9], in test [12], in test [13], in [17], in test [14] and in [18] was “inactive” each time.

For `O=C(OCC(COC(=O)c1ccccc1)(COC(=O)c1ccccc1)COC(=O)c1ccccc1)c1ccccc1`, the Potency in test [1] is 48.9 µM (active); in [12], 48.9 µM (active); in test [16], 24.5 µM (active). The Potency entry in test [3], in test [4], in test [5], in test [6], in test [7] and in test [9] was “inactive” each time. For the same molecule, the Potency entry in test [10], in test [15], in test [11], in test [17], in [14] and in [18] was “inactive” throughout.
